Experimental data from PMC6602471.
Whole data set: some 1,300 sequences, median “log fluorescence intensity” near 8.3, cut for the highest 2% near 12. The sample as a whole holds a higher share of the highest values than the screen did.

The sequences below were run against T1, ETS1 (Homo sapiens, UniProt P14921 1-441) (assay: custom PBM; custom protein-binding microarray; buffer, salt, pH and temperature not stated; high values mean tight binding). Conditions: dsDNA, one strand shown.
T1 sequence: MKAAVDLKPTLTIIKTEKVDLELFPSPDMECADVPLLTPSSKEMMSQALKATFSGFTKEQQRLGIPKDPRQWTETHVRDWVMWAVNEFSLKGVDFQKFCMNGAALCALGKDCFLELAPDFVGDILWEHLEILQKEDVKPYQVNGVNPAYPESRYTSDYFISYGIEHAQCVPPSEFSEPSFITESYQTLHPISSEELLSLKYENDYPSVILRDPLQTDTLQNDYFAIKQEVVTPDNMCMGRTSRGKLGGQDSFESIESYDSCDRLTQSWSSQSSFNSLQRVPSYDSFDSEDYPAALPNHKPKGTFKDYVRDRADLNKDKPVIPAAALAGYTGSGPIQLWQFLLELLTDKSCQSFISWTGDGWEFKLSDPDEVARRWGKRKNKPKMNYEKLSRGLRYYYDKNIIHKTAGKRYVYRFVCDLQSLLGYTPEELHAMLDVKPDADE
In the case of “TCCGGCTACCAGCTGCACCCACTTCAGGCCTTGTAGGTCTTGATTCGCTTGACGCTGCTG”, the binding signal is reported as 8.44 log fluorescence intensity. For “GATTAATTTCTGCCCTTATTCGCACGTGCCGTAACAGTCTTGATTCGCTTGACGCTGCTG”, the binding signal was 8.34 log fluorescence intensity. In the case of “CGGAAGTGTCGTAAACGTCGGATGTCCGGTTCTTCTGTCTTGATTCGCTTGACGCTGCTG”, the binding signal is reported as 9.65 log fluorescence intensity. With “GGAAAACGGCCCAGGGTAACACCGGAAGTGGGCTTAGTCTTGATTCGCTTGACGCTGCTG” the binding signal was 12 log fluorescence intensity. In the case of “GATTAATTTCTGCCCTTATTCGCACGTGCAATAACAGTCTTGATTCGCTTGACGCTGCTG”, the binding signal is reported as 8.3 log fluorescence intensity. “GGAAAAGGGCCCAGGGTAACACCGGAAGTGGGCTTAGTCTTGATTCGCTTGACGCTGCTG” was tested, and the binding signal was 11.8 log fluorescence intensity. In the case of “GGAAAAAGGCCTAGGGTAACACCGGAAGTGGGCTTAGTCTTGATTCGCTTGACGCTGCTG”, the binding signal is reported as 12.1 log fluorescence intensity. With “CGGAAGTGTCGTAAACGTCGGTTATCCGGTTCTTCTGTCTTGATTCGCTTGACGCTGCTG” the binding signal was 9.21 log fluorescence intensity. “GGAAAAAGGCCCAGGGTCACACCGGAAGTGGGCTTAGTCTTGATTCGCTTGACGCTGCTG” was tested, and the binding signal was 11.9 log fluorescence intensity. For “TAAAGGGAAGACGGTTGTGGTAGTTCCGGGTATTCAGTCTTGATTCGCTTGACGCTGCTG”, the binding signal was 8.52 log fluorescence intensity. With “TAAAGGGAAGACGGTTGTAGTAGTTCCGGGTATTAAGTCTTGATTCGCTTGACGCTGCTG” the binding signal was 8.81 log fluorescence intensity. For “CGGAAGTGTCGTAAACGGCGGATATCCGGTTCTTCTGTCTTGATTCGCTTGACGCTGCTG”, the binding signal was 12.4 log fluorescence intensity. “GCTGCTGCGCTGCATACCCCACCGGATGTGACCCCGGTCTTGATTCGCTTGACGCTGCTG” was tested, and the binding signal was 10.1 log fluorescence intensity. In the case of “CGGAAGTGTCGTAACCGTCGGATATCCGGTTCTTCTGTCTTGATTCGCTTGACGCTGCTG”, the binding signal is reported as 11.9 log fluorescence intensity. In the case of “GGAAAAAGGCCCAGGCTAACACCGGAAGTGGGCTTAGTCTTGATTCGCTTGACGCTGCTG”, the binding signal is reported as 12.1 log fluorescence intensity. In the case of “GCTGCTACGGTGCATACCCCACCGGATGTGACCCCGGTCTTGATTCGCTTGACGCTGCTG”, the binding signal is reported as 10.3 log fluorescence intensity. For “GTGTATAGGATCCCATCCAACACACGCGTTAAAATGGTCTTGATTCGCTTGACGCTGCTG”, the binding signal was 8.37 log fluorescence intensity. For “TGTCGGGTAAGGGTATGTAGATCACGTGAATGAAAAGTCTTGATTCGCTTGACGCTGCTG”, the binding signal was 8.34 log fluorescence intensity. For “TCCGGCTACCAGCTCCACCCACTTCAGGCCTTATAGGTCTTGATTCGCTTGACGCTGCTG”, the binding signal was 8.46 log fluorescence intensity. “TAAAGGGAAGACGGTTGTGGTAGTTCCGGGTAATAAGTCTTGATTCGCTTGACGCTGCTG” was tested, and the binding signal was 8.57 log fluorescence intensity. For “GATTAATTTCCGCCCTTATTCGCACGTGCCATAACAGTCTTGATTCGCTTGACGCTGCTG”, the binding signal was 13.9 log fluorescence intensity. In the case of “TACTGACTTATATATGCGAATGCACATCAATAGACCGTCTTGATTCGCTTGACGCTGCTG”, the binding signal is reported as 8.32 log fluorescence intensity. With “TACTGACTTATATATGGGAATGCACATGAATAGACCGTCTTGATTCGCTTGACGCTGCTG” the binding signal was 8.32 log fluorescence intensity. With “GGAAAAAGGCCGAGGGTAACACCGGAAGTGGGCTTAGTCTTGATTCGCTTGACGCTGCTG” the binding signal was 12 log fluorescence intensity. In the case of “GCTGCTGCGGTGCATACCCCACCGGATGTGACCCTGGTCTTGATTCGCTTGACGCTGCTG”, the binding signal is reported as 10.1 log fluorescence intensity. For “CAGAAGTGTCGTAAACGTCGGATATCCGGTTCTTCTGTCTTGATTCGCTTGACGCTGCTG”, the binding signal was 12.1 log fluorescence intensity. In the case of “ACTGCTGCGGTGCATACCCCACCGGATGTGACCCCGGTCTTGATTCGCTTGACGCTGCTG”, the binding signal is reported as 10.4 log fluorescence intensity. With “CGGAAGTGTCGTAAACGTCGGATATCCGGTTCTTCTGTCTTGATTCGCTTGACGCTGCTG” the binding signal was 11.9 log fluorescence intensity. “TACTGACTTATATATGCGAGTGCACATGAATAGACCGTCTTGATTCGCTTGACGCTGCTG” was tested, and the binding signal was 8.33 log fluorescence intensity. With “CAGAATAGGACTTCTTCCCTGAAGCAATTGATAACCGTCTTGATTCGCTTGACGCTGCTG” the binding signal was 8.33 log fluorescence intensity. “AATTAATTTCTGCCCTTATTCGCACGTGCCATAACAGTCTTGATTCGCTTGACGCTGCTG” was tested, and the binding signal was 8.33 log fluorescence intensity. In the case of “TAAAGGGAAGACGGCTGTGGTAGTTCCGGGTATTAAGTCTTGATTCGCTTGACGCTGCTG”, the binding signal is reported as 8.35 log fluorescence intensity. For “GCTGCTGCGGTGCATACCCCACCGGATGTGTCCCCGGTCTTGATTCGCTTGACGCTGCTG”, the binding signal was 9.62 log fluorescence intensity. In the case of “TAAAGGGAAGACGGTTGTGGTAGTTCCGGGTATCAAGTCTTGATTCGCTTGACGCTGCTG”, the binding signal is reported as 8.76 log fluorescence intensity. “CGGAAGTGTCGTAAACGTCGGATACCCGGTTCTTCTGTCTTGATTCGCTTGACGCTGCTG” was tested, and the binding signal was 8.31 log fluorescence intensity. In the case of “TGTCGGGTAAGGGAATGTAGATCACGTGAATGTAAAGTCTTGATTCGCTTGACGCTGCTG”, the binding signal is reported as 8.34 log fluorescence intensity.
